Experimental data taken from the supplement of paper PMC6555819.

Assays:
Assay in all cases: PBM binding z-score (relative to random genomic background probes); higher = stronger binding; sequences stand for … in GC…GCGATTGACAGCGTAGAATGAAGG
[1] = tested on: FXR:RXRa (NR concentration 270 nM, RXRa partner concentration 90 nM)
Outline: (§1)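 Binding z-scores take random background probes as their reference. They come from custom Agilent 4×180K protein-binding microarrays incubated 1 h with ligand-free nuclear receptor dimers, with antibodies against each partner (one per run) detecting binding. Scanned fluorescence was regression-normalized.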

[2] = tested on: LXRa:RXRa (NR concentration 270 nM, RXRa partner concentration 90 nM)
Outline: as §1

[3] = tested on: LXRa homodimer (NR concentration 270 nM)
Outline: as §1

[4] = tested on: LXRb:RXRa (NR concentration 270 nM, RXRa partner concentration 90 nM)
Outline: as §1

[5] = tested on: LXRb homodimer (NR concentration 270 nM)
Outline: as §1

[6] = tested on: PPARa:RXRa (NR concentration 270 nM, RXRa partner concentration 90 nM)
Outline: as §1

[7] = tested on: PPARg:RXRa (NR concentration 180 nM, RXRa partner concentration 90 nM)
Outline: as §1

[8] = tested on: PPARg:RXRa 270nM:90nM, anti-RXR (NR concentration 270 nM, RXRa partner concentration 90 nM)
Outline: as §1

[9] = tested on: PPARg:RXRa 30nM:10nM, anti-RXR (NR concentration 30 nM, RXRa partner concentration 10 nM)
Outline: as §1

[10] = tested on: PPARg:RXRa 90nM:30nM, anti-RXR (NR concentration 90 nM, RXRa partner concentration 30 nM)
Outline: as §1

Sequence | PBM binding z-score [1] | PBM binding z-score [2] | PBM binding z-score [3] | PBM binding z-score [4] | PBM binding z-score [5] | PBM binding z-score [6] | PBM binding z-score [7] | PBM binding z-score [8] | PBM binding z-score [9] | PBM binding z-score [10]
ACAGACAGGTGAGTGAAGGTAACTCACCTGGACG | 0.567 | 0.338 | -0.604 | -0.347 | -0.328 | 0.358 | 0.593 | 0.216 | 0.0231 | -0.144
CCGACTGGGGGATAAGGTTACCATAAGCCAGCCC | 0.506 | 2.65 | -0.0985 | 2.4 | 2.01 | 1.91 | 1.43 | 2.38 | 1.06 | 2.07
CGTCTAAGGTCAATGCTAGGTCAGTGAAAGCATT | 7.02 | 5.82 | 2.56 | 4.58 | 1.34 | 5.36 | 4.53 | 5.68 | 1.9 | 4.12
GCAGACAGGTGAAACACAGGTAACTCAGGGTGGC | 0.0737 | 0.312 | -0.336 | -0.415 | -0.7 | 0.874 | 0.952 | 0.125 | -0.424 | -0.0605
CCGACTGGGGCAGAAAGGTTAGCATACCATCCGG | -0.121 | 0.018 | -0.422 | 0.0251 | -1.09 | 1.22 | 1.22 | 1.7 | -0.0378 | 0.958
TCTCGGAGGCCACGAAAGGTCAGAGCTCGACATC | 3.4 | 5.27 | 1.95 | 3.63 | -0.386 | 3.82 | 1.39 | 2.91 | 2.22 | 2.46
CAAACTAGGTCAAGGTCAAACTCGGTTTGTGCCA | 7.27 | 5.63 | 4.45 | 4.69 | 1.71 | 6.2 | 9.59 | 7.65 | 6.72 | 7.91
CGAACTAGGTCATCCAGGACAGCGAATACATTGA | 4.51 | 2.55 | 0.58 | 2.07 | -0.199 | 4.82 | 7.57 | 6.41 | 4.29 | 5.78
GCTAGCAGGCCAGTTGGGTCACTCAATGACGGGC | -0.488 | -0.319 | -0.976 | -0.381 | -1.51 | 0.54 | 0.164 | 0.0245 | -0.726 | -0.378
CGTCAAAGTTCAAGGTAACGTACCAGAAAGCAGC | 6.54 | 5.59 | 3.17 | 3.47 | 1.03 | 4.79 | 4.38 | 5.05 | 1.94 | 4.24
AGAACGAGGGGAATGAGTTGATAGCACGGGTGGC | -0.0217 | -0.0133 | -0.00891 | -0.228 | 0.0514 | 0.192 | 0.861 | -0.0385 | -0.193 | -0.152
TCGAGTAGGTTAGTTGGGGCATTCAGCCAACATA | 0.131 | -0.106 | -0.363 | 0.412 | -0.31 | 0.49 | -0.334 | 0.635 | 0.877 | 0.623
